# Screening data deposited in PubChem BioAssay by several laboratories.
# The list is not random: actives were taken first. Their share in the collection is about 2.5%.
# sEH inhibitor – blocks human soluble epoxide hydrolase activity; P34913; recombinant human sEH enzymatic activity assay; inhibition, % at 2 µM; hit rate 0.34% among 91,000; in the data active = inhibition above about 80%
# Target sequence (P34913 whole entry, looked up): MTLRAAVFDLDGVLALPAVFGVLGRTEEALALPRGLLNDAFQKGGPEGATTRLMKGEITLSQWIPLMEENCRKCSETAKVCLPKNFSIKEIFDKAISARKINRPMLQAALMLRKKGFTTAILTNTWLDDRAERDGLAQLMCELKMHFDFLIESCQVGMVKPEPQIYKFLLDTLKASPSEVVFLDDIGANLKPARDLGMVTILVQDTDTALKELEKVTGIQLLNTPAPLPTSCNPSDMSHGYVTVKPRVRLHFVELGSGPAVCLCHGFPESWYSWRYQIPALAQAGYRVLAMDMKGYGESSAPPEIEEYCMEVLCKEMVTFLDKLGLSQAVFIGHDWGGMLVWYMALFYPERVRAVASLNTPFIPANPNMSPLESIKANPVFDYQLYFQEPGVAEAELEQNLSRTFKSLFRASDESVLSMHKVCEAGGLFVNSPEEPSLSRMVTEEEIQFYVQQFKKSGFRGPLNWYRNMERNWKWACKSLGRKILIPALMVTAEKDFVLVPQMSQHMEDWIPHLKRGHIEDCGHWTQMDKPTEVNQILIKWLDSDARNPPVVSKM
# SDO1 yeast rescue – compounds rescuing growth of sdo1-depleted yeast, bone marrow failure model; S. cerevisiae sdo1-depleted JHY4D growth rescue, OD600 30 h; stronger effect = higher value; pdr5 snq2 efflux-pump mutant strain; z-score at 10 µM; hit rate 0.21% among 140,000; AID 817;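 active = z-score above 3 at both the 24 hr and the 30 hr optical density reads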;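 note: z-score against mean and SD of all compound wells on the same plate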
# Measles CPE – protection of cells from measles virus. protection (pct of control), % at 4 µM. hit rate 1.5% among 140,000. AID 841. Measles virus-infected cells, CPE protection, absorbance; in the data active = protection mostly above about 24%, no sharp cut-off; inactive = mostly below about 26%
# sEH act – activators of human soluble epoxide hydrolase. P34913. purified human sEH enzymatic activity, activator screen. activation, % at 2 µM. hit rate 0.04% among 91,000; in the data active = activation above about 37%
# MRP-1 activ – activates MRP-1; H69AR cells + doxorubicin, viability rescue, CellTiter-Glo; AID 799; hit rate 0.61% among 140,000; viability increase, % at 10 µM;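 active = viability gain under doxorubicin at or above a set limit, the compound median plus 3 SD, cut at about 4.7% in these data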;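 note: MRP-1 overexpressing cells given doxorubicin 25 µM after compound pretreatment; 18-22 h compound pretreatment then 72 h with doxorubicin before readout; 0% = doxorubicin-only wells and 100% = vehicle-treated cells without doxorubicin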
# MRP resist rev – compounds reversing MRP-mediated drug resistance; H69AR cells + 2 uM doxorubicin, CellTiter-Glo, 72 h; differential viability (reversal), % at 10 µM; hit rate 0.04% among 85,000;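 active = viability drop by adding the cancer drug above about 55%, with treated viability meeting a 40% cutoff, limit read from the data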;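 note: viability without doxorubicin minus viability with 2 µM doxorubicin for each compound; larger differential means the compound sensitizes cells more to doxorubicin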
# * = called active by the depositor; . = no result given.
SMILES,sEH inhibitor,SDO1 yeast rescue,Measles CPE,sEH act,MRP-1 activ,MRP resist rev
Cc1c(N=C(N)/N=C(\N)Nc2ccc(Br)cc2)c(=O)n(-c2ccccc2)n1C,.,-0.17,9,.,-2,.
N#C/C(=C\c1ccc(-c2ccc([N+](=O)[O-])cc2Br)o1)C(=O)N1CCN(c2ccccc2)CC1,.,-0.34,12,.,-1,.
CC1=CC(C)(C)Nc2ccc(OC(=O)CN3C(=O)c4cccc5cccc(c45)C3=O)cc21,-18,-0.73,45*,21,-3,.
CCOC1(C)OCC(=O)[C@]2(CCC3C4CCC5=CC(=O)C=CC5(C)C4C(=O)CC32C)O1 (stereo not given in full),.,-0.42,27,.,-1,.
CCC(=O)Nc1ccc(NC(=O)c2cccc(OC)c2)nc1,0,0.47,8,-2,-1,5
O=C(Nc1nncs1)C(Sc1ccccc1)c1ccccc1 (stereo not given),.,-1.1,15,.,0,.
CC(C)(Oc1ccc(Cl)cc1)C(=O)NC1=NN(c2ccccc2)C(=O)C1,.,0.48,28,.,1,.
Cc1cc(F)ccc1NCC(=O)Nc1ccccc1Br,.,-0.5,50*,.,-1,.
COc1ccc(/C=C/C(=O)NCCCc2ccccc2)cc1OC,.,0.23,4,.,1,.
CN(C(=O)c1cccnc1)c1nnc(-c2cnccn2)s1,2,0.19,3,0,-2,-11
CC(C)n1c(SCC(=O)N2CCCC2)nc2c1c(=O)n(C)c(=O)n2C,.,0.38,33*,.,0,14
O=C(NCCC1=CCCCC1)c1ccc(Cl)c(S(=O)(=O)N2CCOCC2)c1,94*,-0.78,1,-94,-1,2
Cc1ccc(S(=O)(=O)N2CCSC2c2ccco2)cc1 (stereo not given),.,0.69,38,.,-1,11
CCc1nnc(NC(=O)C(C)N2C(=O)C3C4C=CC(C4)C3C2=O)s1 (stereo not given),-11,0.48,6,12,8.2*,15
C=CCOc1c(CNn2nnnc2N)cccc1OC,-1,0.33,42*,7,0,18
CC(=O)CC(c1ccc([N+](=O)[O-])cc1)c1c(O)c2ccccc2oc1=O (stereo not given),-6,0.79,36*,9,2,.
CC1=NN(C(=O)c2ccc(Cn3cc([N+](=O)[O-])cn3)cc2)C(O)(C(F)(F)F)C1 (stereo not given),.,1,8,.,-1,.
COc1ccc(CNc2nc(NCc3ccc(OC)cc3)n(S(C)(=O)=O)n2)cc1,6,-0.15,5,-2,5.1*,11
O=C(N/N=C/c1ccc(OCC(=O)N2CCCCC2)cc1)c1ccccc1O,.,1.1,6,.,-3,.
Cc1ccc(NC(=O)N(Cc2ccc3c(c2)OCO3)Cc2cc3cc4c(cc3[nH]c2=O)OCCO4)cc1,-2,-2,31,2,-4,55*
CC(Cc1ccccc1)N/C=C1/CC(=O)NC1=O (stereo not given),4,0.68,17,-3,-1,9
CC(C)CN(CC(C)C)C(=O)C12CCC(C)(C(=O)C1)C2(C)C (stereo not given),12,-1,5,-12,-1,12
C=CCN1C(=O)CSc2ccc(C(=O)NCCC3=CCCCC3)cc21,89*,-0.87,10,-89,-3,-19
Cc1ccc(N2C(=O)[C@@H]3C(C(=O)CCN4C(=O)c5ccccc5C4=O)=NN[C@@H]3C2=O)cc1,.,2,8,.,-1,.
CCOC(=O)c1nnc(-c2ccc(C)cc2)nc1Oc1ccc(Cl)cc1Cl,-7,-1.7,4,9,5.0*,.
SMILES,sEH inhibitor,SDO1 yeast rescue,Measles CPE,sEH act,MRP-1 activ,MRP resist rev
COC(=O)c1ccccc1NC(=O)/C=N/O,3,-0.73,44*,0,-2,-3
CCc1ccc(C(=O)NC(C(=O)O)C(C)C)cc1 (stereo not given),1,-0.14,38*,0,-2,0
Cc1ccccc1OCCCC(=O)Nc1ccc(Br)cc1,93*,-1.3,-1,-93,-1,.
COc1ccc(Cl)cc1N(C(=O)Nc1cccc(Cl)c1)C1=NCC(C)S1 (stereo not given),.,-0.11,3,.,1,.
CCOc1cc(NC(=O)C2CC2)c(OCC)cc1NC(=O)c1cccnc1,.,.,.,.,.,8
Cc1ccc2nc(-c3ccc(NS(C)(=O)=O)cc3)cc(-c3ccccc3)c2c1,14,-1.6,42*,-12,-4,.
COc1ccc(Cc2nc(C(=O)Nc3ccc(Cl)cc3)cs2)cc1,20,-0.72,5,-20,0,4
CCOC(=O)c1c(-c2cccs2)csc1NC(C)=O,-6,-1,14,8,0,15
Cc1ccc(NC(=O)Cc2csc(-c3ccccc3)n2)cc1F,.,-1.5,9,.,5.1*,.
COCCNCC(=O)Nc1ccccc1Sc1ccccc1,.,0.56,12,.,-2,.
Cc1ccn2cc(CNS(=O)(=O)c3ccc(Cl)s3)nc2c1,-7,0.14,29*,6,-1,9
Cc1cc(C)n(-c2ccc(C(=O)Nc3ccc4c(c3)OCO4)cc2)n1,-7,0.19,3,7,0,-11
COc1ccc(-c2cc(C(F)(F)F)nc(NCc3ccco3)n2)cc1OC,.,-0.29,4,.,-3,11
CCc1cccc2c(SC(C)C(=O)NCC3CCCO3)nc(-c3ccccc3)nc12 (stereo not given),-16,-0.55,22,17,-1,.
Cc1ccccc1C(=O)N/N=C/c1ccc([N+](=O)[O-])s1,29,-1.2,44*,-30,-5,-18
O=C(CSc1nnc(CCCN2C(=O)c3cccc4cccc(c34)C2=O)n1-c1ccccc1)N1CCN(CCO)CC1,.,0.78,4,.,-2,.
O=C(O)CCc1nn2c3ccccc3nc2n(CCN2CCCCC2)c1=O,-54,1.1,7,57*,-2,-11
O=C(Nc1ccc(S(=O)(=O)Nc2ccc(Cl)cc2)cc1)C1CCCO1 (stereo not given),2,0.1,40*,-2,0,5
CC(C)(C)NC(=O)NC(=O)COC(=O)Cc1coc2ccc3ccccc3c12,.,-1.3,18,.,-2,.
Nc1c(C(=O)NCc2ccc3c(c2)OCO3)nnn1-c1ccc(OC(F)(F)F)cc1,10,-0.09,54*,-12,2,-8
O=C(CN1CCCc2ccccc21)N/N=C/c1c(O)ccc2ccccc12,.,0.45,12,.,-1,.
Fc1ccc(-c2ccc(/C=N\n3cnnc3)o2)cc1Cl,.,0.12,7,.,2,.
COc1cc(C)c(Br)cc1S(=O)(=O)N1CCCC1,4,0.96,30*,-6,-2,2
CCOC(=O)c1ccc(NC(=O)C2CCN(C(=O)c3ccc(OC)c(OC)c3)CC2)cc1,1,0.99,1,4,11*,-2
CCOC(=O)c1cc(C(C)(C)C)oc1CNC(=O)c1c(C)oc2c1CCCC2,-1,0.19,7,4,-4,-1
COc1cc(/C=N/NC(=O)Cc2ccccc2)ccc1Oc1ccc([N+](=O)[O-])cc1[N+](=O)[O-],.,-0.69,43*,.,-5,.
